{"source": "PubChem BioAssay (EPA / NIEHS)", "note": "Results filed as inconclusive are left out. Calls of active or inactive are those of the source. The calls were made as follows: active = hit-call score of the fitted dose curve at least 0.9, where 1 is the maximum; inconclusive = response in the unintended direction; inactive = score below 0.9."}
{"assay": "CCTE_Mundy_HCI_hNP1_CellTiter: CCTE's Cell Titer-Glo 2 Assay in human neuroprogenitor cells for Viability, Mundy Lab (AID 2284241);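 as to AC50: a hit is a drop in ATP luminescence versus DMSO meaning reduced viability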", "experimental": "CCTE_Mundy_HCI_hNP1_CellTiter is a multiplexed, cell-based-readout assay that uses neural stem cells derived from a neuroepithelial cell lineage of WA09 embryonic cells with measurements taken at […] after chemical dosing in a microplate: 96-well plate.CCTE_Mundy_HCI_hNP1_CellTiter is one component of the CCTE_Mundy_HCI_hNP1_CellTiter assay. It measures cell viability related to ATP content using Luminescent Reporter.Data from the assay component CCTE_Mundy_HCI_hNP1_CellTiter was analyzed at the endpoint CCTE_Mundy_HCI_hNP1_CellTiter in the positive analysis fitting direction relative to DMSO as the negative control and baseline of activity. Using a type of viability reporter, loss -of-signal activity can be used to understand viability effects.\nHuman neural progenitor cells (hNP1) were obtained as cryopreserved cells from ArunA Biomedical, Athens Georgia. Cells are plated on pre-coated poly-L-ornithine/laminin clear bottom and opaque 96 well plates (day 0). Plates are placed in a 37 °C, 5% CO2 incubator for 40 to 44 hours at which time plates are removed from the incubator and 10 uL of a freshly made chemical solution is added to each well. Cell viability was based on number of cells per field or determined in sister plates using the CellTiter-Glo luminescent assay (Promega) which measures the amount of ATP present in each well. Twenty-four hours after chemical treatment, 50ul of CellTiter-Glo assay buffer was added to each well and the plate incubated for 30min at room temperature. Luminescence was then recorded in each well using a FLUOstar Optima plate reader (BMG LABTECH, Cary, NC)."}
{"compound": "OC(Cn1cncn1)(Cn1cncn1)c1ccc(F)cc1F", "outcome": "inactive"}
{"compound": "O=C(Cl)C(F)(F)C(F)(F)C(F)(F)C(=O)Cl", "outcome": "inactive"}
{"compound": "C[C@]12C=CC(=O)C=C1CC[C@H]1[C@@H]3C[C@@H](O)[C@](O)(C(=O)CO)[C@@]3(C)C[C@H](O)[C@@]12F", "AC50": "25.6 µM (active)"}
{"compound": "FC(F)(F)C(F)(F)C(F)(F)C(F)(F)C(F)(F)C(F)(F)I", "outcome": "inactive"}
{"compound": "COc1cc2c(c(OC)c1OC)-c1ccc(OC)c(=O)cc1[C@@H](NC(C)=O)CC2", "AC50": "0.0224 µM (active)"}
{"compound": "NC(=O)N1c2ccccc2C=Cc2ccccc21", "outcome": "inactive"}
{"compound": "c1ccc2cc3ccccc3cc2c1", "outcome": "inactive"}
{"compound": "CCCC(CCC)C(=O)O", "outcome": "inactive"}
{"compound": "Cn1cc[nH]c1=S", "outcome": "inactive"}
{"compound": "FC(F)=C(F)C(F)(F)C(F)(F)C(F)(F)C(F)(F)C(F)(F)C(F)(F)F", "outcome": "inactive"}
{"compound": "Nc1ccn([C@@H]2O[C@H](CO)[C@@H](O)[C@@H]2O)c(=O)n1", "outcome": "inactive"}
{"compound": "OC(O)(C(F)C(O)(O)C(F)(F)F)C(F)(F)F", "outcome": "inactive"}
{"compound": "NNC(=O)c1ccncc1", "outcome": "inactive"}
